The target of experiment [1] is Beta-2 adrenergic receptor (Homo sapiens) (UniProt P07550). Kind of experiment: qHTS validation assay of beta-arrestin-biased ligands of beta2-adrenergic receptor (AID 485366). Further: 0% is about no effect. The essentials:
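Agonist activity is measured as luciferase luminescence downstream of beta-arrestin recruitment to recombinant beta2-AR in Tango cells. Exposure lasts 18 hr at 37 degrees C, and curves are categorized by r2, response size and activity.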
(In general: qHTS replaces the single test concentration by a dilution series.)

Experiment [2] deals with ATP-dependent 6-phosphofructokinase (Trypanosoma brucei brucei) (UniProt O15648). The experiment in a line: qHTS Validation Assay to Find Inhibitors of T. brucei phosphofructokinase (AID 485368). In short, it runs like this:
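Inhibition derived from concentration-response curves of luminescence, ranked by r2, response size and curve class; the underlying reaction used 1.25 nM PFK, 0.1 mM ATP and 0.5 mM F6P, 45 min, room temperature.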

Experiment [3] is described as follows: Quantitative high throughput screen for delayed death inhibitors of the malarial parasite plastid, 48 hour incubation (AID 488752). Further: nearly all actives have a fitted effect of over 65% in size. Further: potency means the concentration at half of the fitted maximal effect. The essentials:
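Cultures: infected erythrocytes at final 2% hematocrit and 0.1% parasitemia in Albumax-supplemented RPMI. Parasites express integrated firefly luciferase. Incubation with compound lasts 48 h before luminescent detection of remaining reporter activity.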

For experiment [4], the target named is Thioredoxin reductase 1, cytoplasmic (Rattus norvegicus) (UniProt O89049). Kind of experiment: qHTS Assay for Substrates of Mammalian Selenoprotein Thioredoxin Reductase 1 (TrxR1) (AID 488772).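 Further: series mostly up to about 57 µM; 0% is about no effect; a drop in NADPH fluorescence below the no-compound background marks a TrxR1 substrate.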 In short, it runs like this: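 In this dual-purpose format, potential substrates are identified from the first fluorescence read after selenite addition, not from the 8-minute delta. Rat enzyme is preincubated with NADPH and then with compound at ~22 deg C.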
Thioredoxin reductase 1, cytoplasmic (Rattus norvegicus), sequence (O89049 whole entry, looked up): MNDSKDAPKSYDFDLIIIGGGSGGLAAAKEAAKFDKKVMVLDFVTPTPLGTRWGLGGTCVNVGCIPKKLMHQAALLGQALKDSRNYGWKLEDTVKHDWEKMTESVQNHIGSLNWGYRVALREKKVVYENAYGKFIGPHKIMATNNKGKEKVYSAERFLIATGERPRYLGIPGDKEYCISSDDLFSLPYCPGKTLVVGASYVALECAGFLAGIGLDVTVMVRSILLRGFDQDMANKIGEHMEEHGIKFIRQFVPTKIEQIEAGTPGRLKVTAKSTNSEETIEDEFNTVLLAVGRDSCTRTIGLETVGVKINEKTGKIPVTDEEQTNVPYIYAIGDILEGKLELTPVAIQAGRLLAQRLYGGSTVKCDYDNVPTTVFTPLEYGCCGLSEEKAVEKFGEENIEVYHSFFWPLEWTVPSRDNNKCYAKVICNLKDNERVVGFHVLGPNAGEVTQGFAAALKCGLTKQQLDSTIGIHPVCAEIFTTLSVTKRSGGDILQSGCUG

The target is the same in experiment [5]. Kind of experiment: qHTS Assay for Inhibitors of Mammalian Selenoprotein Thioredoxin Reductase 1 (TrxR1) (AID 488773).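 Further: drop in NADPH fluorescence over an 8 min run after selenite addition; series mostly up to about 57 µM; on the % scale 0 is the no-effect control and ±100 the full control effect; nearly all actives have a fitted effect of over 40% in size.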 Conditions: Potency: inhibition. In short, it runs like this:
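Inhibition is scored from the loss of NADPH fluorescence between first and last reads of an 8-min kinetic run. Selenite (400 uM) was the substrate, added after 15 min compound preincubation at room temperature.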

For experiment [6], the target named is Flap endonuclease 1 (Homo sapiens) (UniProt P39748). Kind of experiment: qHTS Validation Assay for the Inhibitors of Human Flap endonuclease 1 (FEN1) (AID 488816). Further: on the % scale 0 is the no-effect control and ±100 the full control effect. In short, it runs like this:
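Enzyme reagent 10 nM; cpds pinned; 15 min RT preinc.; substrate 50 nM final; reads t=0 and 15 min; no-enzyme buffer wells as neg. control; normalized data, 4-parameter Hill fit.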

In experiment [7] the target is M-phase phosphoprotein 8 (Homo sapiens) (UniProt Q99549). The experiment in a line: qHTS Validation Assay for Inhibitors for MPP8 Chromodomain Interactions with Methylated Histone Tails (AID 488949).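 Further: AlphaScreen signal from MPP8 chromodomain bound to biotinylated H3K9me3 peptide; top concentration of the series differs between compounds; on the % scale 0 is the no-effect control and ±100 the full control effect; nearly all actives have a fitted effect of over 55% in size.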 The essentials:
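MPP8 (50 nM) was preincubated with biotinylated H3(1-18)K9me3 peptide (50 nM) in PBS pH 7.4, 0.01% Tween-20 for 30 min at room temperature, then with compounds for 30 min; binding was detected by AlphaScreen.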

Experiment [8] concerns the target Chromobox protein homolog 1 (Homo sapiens) (UniProt P83916). The experiment in a line: qHTS Validation Assay for Inhibitors of HP1-beta Chromodomain Interactions with Methylated Histone Tails (AID 488953).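 Further: loss of AlphaScreen luminescence from HP1-beta binding biotinylated H3K9me3 peptide; series mostly up to about 110 µM; on the % scale 0 is the no-effect control and ±100 the full control effect; nearly all actives have a fitted effect of over 50% in size.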 In short, it runs like this: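 Compounds pinned into a preassembled complex of HP1-beta and trimethyl-K9 histone H3(1-18) biotin peptide (50 nM each; PBS pH 7.4, 0.01% Tween-20). After 30 min, bead-based AlphaScreen detection followed.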

The target of experiment [9] is Methanococcus maripaludis chaperonin (MmCpn) (UniProt Q6LX38). Kind of experiment: High-Throughput Screening for Modulators of Cytosolic Chaperonin Activity: MmCpn Primary Screen (AID 488978).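 Further: 50 nM MmCpn enzyme hydrolysing 30 µM ATP at 37 °C; 0% is about no effect.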 In short, it runs like this: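 MmCpn (50 nM final) was preincubated with compound 5 min at RT, then 30 uM ATP (final) was added and the reaction ran 10 min at 37C. ADP produced was detected by Transcreener HTRF (ex 320 nm; em 590/665 nm).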

Experiment [10] has as its target D(1A) dopamine receptor (Homo sapiens) (UniProt P21728). Kind of experiment: HTS Assay for Allosteric Agonists of the Human D1 Dopamine Receptor: Primary Screen for Potentiators (AID 488982). Further: 0% is about no effect. The essentials:
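Tetracycline-induced HEK293 Trex D1 cells with forced coupling to calcium, loaded with no-wash calcium dye; kinetic fluorescence read 180 s after compound addition for agonism, then a further 180 s after an EC20 dopamine challenge for potentiation.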

The target is the same in experiment [11]. Kind of experiment: HTS Assay for Allosteric Agonists of the Human D1 Dopamine Receptor: Primary Screen for Antagonists (AID 488983).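 Further: calcium flux response to an EC80 dopamine challenge measured with no-wash dye; on the % scale 0 is the no-effect control and ±100 the full control effect; nearly all actives have a fitted effect of over 65% in size.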 In short, it runs like this:
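In this primary screen, compounds are applied to calcium-dye-loaded HEK293 T-REx cells with force-coupled D1 expression induced overnight at 30 C. An EC80 of dopamine follows the 180 s compound phase, and calcium is monitored for a further 180 s.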

A short description of experiment [12]: Validation screen for small molecules that induce genotoxicity in human embryonic kidney (HEK293T) cells expressing luciferase-tagged ELG1 (AID 493106). Further: 0% is about no effect. In short, it runs like this:
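In this validation screen, increased ELG1-luciferase signal flags compounds causing genetic stress. HEK293T reporter cells are treated 16 hr (37 °C, 5% CO2), developed with ONE-Glo for 30 min at room temperature, and imaged on a CCD-based reader.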

The target of experiment [13] is ATPase family AAA domain-containing protein 5 (Homo sapiens) (UniProt Q96QE3). The experiment in a line: Validation screen for small molecules that inhibit ELG1-dependent DNA repair in human embryonic kidney (HEK293T) cells expressing luciferase-tagged ELG1 (AID 493107).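 Further: cells co-treated with the DNA-damaging agent 5-fluorouridine alongside compound; series mostly up to about 46 µM; on the % scale 0 is the no-effect control and ±100 the full control effect; inhibitors lower the ELG1-luciferase luminescence signal; nearly all actives have a fitted effect of over 70% in size.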 The essentials:
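Compounds reducing 5-fluorouridine-driven ELG1-luciferase signal in HEK293T cells were scored; exposure lasted 16 hr at 37 °C with luminescence detected via ONE-Glo.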

Experiment [14] has as its target Thyrotropin-releasing hormone receptor (Homo sapiens) (UniProt P34981). The experiment in a line: qHTS for Small Molecule Agonists and Allosteric Enhancers of Human TRH Receptor: Validation Screen for Agonists (AID 493127;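 active means calcium activation more than 3 SD above the typical response in the agonist read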;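 further: intracellular calcium rise by fluo-8 fluorescence before TRH EC20 addition; 0% is about no effect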). Conditions: TRH receptor agonist cell assay; at 2 µM; stronger effect = higher value. In short, it runs like this: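 Kinetic fluorescence assay of agonist-induced calcium release: overnight-plated TRHR cells, room-temperature fluo-8 loading, baseline then compound addition with per-second reads.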

A short description of experiment [15]: Nrf2 qHTS screen for inhibitors: Validation (AID 493153; active means well fitted inhibition curve with a large enough effect in the main read-out, with a control signal flat, not every such curve was filed as active). Conditions: Potency: luciferase luminescence; viability change: measured here: cytotoxicity max response. In short, it runs like this:
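In this counterscreened reporter format, each well gives two signals: CellTiter-Fluor fluorescence for cytotoxicity and ARE-luciferase luminescence for Nrf2 function. A549 ARE_Fluc cells in 5% FBS OPTI-MEM were exposed to compound titrations for 18-24 h.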

Experiment [16] can be described thus: qHTS for Inhibitors of Cell Surface uPA Generation: Validation Assay (AID 493164).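 Further: RAW 264.7 macrophage cells exposed to compound for 18 h; 0% is about no effect.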 The essentials:
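Compounds are titrated over seven points (2.45 nM–38.3 uM final) onto pre-plated RAW 264.7 cells and incubated for 18 h. Retained intracellular ATP, measured with ATP-Lite, indicates blocked lethal factor entry.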

For experiment [17], the target named is Thyrotropin receptor (Homo sapiens) (UniProt P16473). The experiment in a line: qHTS Assay for Antagonists of the Thyroid Stimulating Hormone Receptor (AID 488980). Further: series mostly up to about 58 µM; 0% is about no effect. The essentials:
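HEK293 cells transfected with human TSHR, suspended in HEPES-buffered HBSS with 70 uM RO 20-1724, were treated with compounds plus TSH at EC80 (4 nM final). cAMP was measured by competitive HTRF (cryptate anti-cAMP antibody, cAMP-d2 acceptor).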

Experiment [18] deals with ATP-dependent 6-phosphofructokinase (Trypanosoma brucei brucei) (UniProt O15648). Kind of experiment: qHTS Assay to Find Inhibitors of T. brucei phosphofructokinase: hit validation (AID 492961).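 Further: luminescence reports ADP formed as PFK phosphorylates fructose-6-phosphate with ATP; series mostly up to about 51 µM; on the % scale 0 is the no-effect control and ±100 the full control effect.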 In short, it runs like this: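 Inhibition of parasite PFK is measured as reduced ADP formation, quantified via luciferase after ATP depletion. Assay used 0.1 mM ATP, 0.5 mM F6P, 1.25 nM enzyme, 45 min incubation.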
ATP-dependent 6-phosphofructokinase (Trypanosoma brucei brucei), sequence (O15648 whole entry, looked up): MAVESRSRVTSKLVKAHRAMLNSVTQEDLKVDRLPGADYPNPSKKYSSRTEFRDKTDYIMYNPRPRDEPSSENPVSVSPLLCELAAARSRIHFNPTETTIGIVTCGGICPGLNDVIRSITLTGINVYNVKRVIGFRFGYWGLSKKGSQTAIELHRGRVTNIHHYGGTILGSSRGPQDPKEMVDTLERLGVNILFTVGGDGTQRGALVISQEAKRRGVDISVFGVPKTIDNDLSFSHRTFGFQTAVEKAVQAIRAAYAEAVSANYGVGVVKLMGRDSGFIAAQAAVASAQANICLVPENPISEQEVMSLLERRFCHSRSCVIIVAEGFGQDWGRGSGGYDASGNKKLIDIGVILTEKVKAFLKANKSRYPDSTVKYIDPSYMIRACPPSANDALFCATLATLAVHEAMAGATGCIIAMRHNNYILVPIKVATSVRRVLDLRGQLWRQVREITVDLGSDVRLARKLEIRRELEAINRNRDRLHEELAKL

6 molecules from PubChem BioAssay (NCATS) can be followed below.

Inconclusive results are not listed. Calls of active or inactive are those of the source. Unless noted, the call rests on the fitted dose curve; in most records, active means well fitted curve in the direction sought with a large enough effect; inconclusive means small, poorly fitted or top-dose-only effect, or another doubt; inactive means no such curve, though single readings can be large; an effect the other way counts as inactive or inconclusive.

Flap endonuclease 1 (Homo sapiens), sequence (P39748 whole entry, looked up): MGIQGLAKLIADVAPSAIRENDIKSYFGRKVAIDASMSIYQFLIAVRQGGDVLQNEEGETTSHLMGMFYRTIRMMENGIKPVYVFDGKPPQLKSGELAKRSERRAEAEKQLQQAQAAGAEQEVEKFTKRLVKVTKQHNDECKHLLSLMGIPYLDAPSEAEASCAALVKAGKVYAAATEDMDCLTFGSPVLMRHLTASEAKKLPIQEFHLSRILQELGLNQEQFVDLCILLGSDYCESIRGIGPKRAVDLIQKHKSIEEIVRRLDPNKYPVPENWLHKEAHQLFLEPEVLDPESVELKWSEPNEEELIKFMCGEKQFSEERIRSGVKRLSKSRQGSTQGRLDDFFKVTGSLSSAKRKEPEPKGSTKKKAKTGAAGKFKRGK
M-phase phosphoprotein 8 (Homo sapiens), sequence (Q99549 whole entry, looked up): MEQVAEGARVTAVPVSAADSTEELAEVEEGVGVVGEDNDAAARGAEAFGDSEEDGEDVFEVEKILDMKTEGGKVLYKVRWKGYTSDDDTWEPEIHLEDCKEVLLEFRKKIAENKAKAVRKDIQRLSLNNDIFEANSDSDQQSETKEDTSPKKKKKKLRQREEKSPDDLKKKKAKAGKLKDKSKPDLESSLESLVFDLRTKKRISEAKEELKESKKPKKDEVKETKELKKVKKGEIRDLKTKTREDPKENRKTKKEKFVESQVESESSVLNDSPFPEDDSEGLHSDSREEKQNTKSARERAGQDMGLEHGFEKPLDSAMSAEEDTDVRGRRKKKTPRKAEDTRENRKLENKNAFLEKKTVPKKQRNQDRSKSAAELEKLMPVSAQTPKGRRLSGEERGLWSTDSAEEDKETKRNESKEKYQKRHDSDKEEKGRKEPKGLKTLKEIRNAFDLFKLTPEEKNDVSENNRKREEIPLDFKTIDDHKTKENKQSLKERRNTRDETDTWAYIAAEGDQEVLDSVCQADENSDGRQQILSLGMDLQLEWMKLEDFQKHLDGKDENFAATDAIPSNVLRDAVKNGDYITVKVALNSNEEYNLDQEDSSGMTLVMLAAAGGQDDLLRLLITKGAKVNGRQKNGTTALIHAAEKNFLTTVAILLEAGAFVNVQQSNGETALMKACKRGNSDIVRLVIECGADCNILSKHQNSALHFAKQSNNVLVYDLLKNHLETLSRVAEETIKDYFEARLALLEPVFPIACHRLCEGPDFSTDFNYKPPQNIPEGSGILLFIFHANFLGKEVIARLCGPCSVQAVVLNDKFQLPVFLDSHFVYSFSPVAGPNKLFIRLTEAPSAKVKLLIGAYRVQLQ
D(1A) dopamine receptor (Homo sapiens), sequence (P21728 whole entry, looked up): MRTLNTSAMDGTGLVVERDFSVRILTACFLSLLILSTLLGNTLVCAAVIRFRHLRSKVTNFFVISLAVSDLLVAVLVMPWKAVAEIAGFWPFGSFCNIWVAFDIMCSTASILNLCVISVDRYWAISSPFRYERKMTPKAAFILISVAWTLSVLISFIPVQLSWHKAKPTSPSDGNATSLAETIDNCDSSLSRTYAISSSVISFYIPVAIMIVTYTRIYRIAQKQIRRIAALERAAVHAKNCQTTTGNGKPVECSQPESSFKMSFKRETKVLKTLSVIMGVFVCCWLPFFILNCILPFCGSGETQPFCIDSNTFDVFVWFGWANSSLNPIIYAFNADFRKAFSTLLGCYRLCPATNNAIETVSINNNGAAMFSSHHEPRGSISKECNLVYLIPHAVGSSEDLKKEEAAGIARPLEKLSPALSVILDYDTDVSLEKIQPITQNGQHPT
ATPase family AAA domain-containing protein 5 (Homo sapiens), sequence (Q96QE3 whole entry, looked up, the tested form may be a part): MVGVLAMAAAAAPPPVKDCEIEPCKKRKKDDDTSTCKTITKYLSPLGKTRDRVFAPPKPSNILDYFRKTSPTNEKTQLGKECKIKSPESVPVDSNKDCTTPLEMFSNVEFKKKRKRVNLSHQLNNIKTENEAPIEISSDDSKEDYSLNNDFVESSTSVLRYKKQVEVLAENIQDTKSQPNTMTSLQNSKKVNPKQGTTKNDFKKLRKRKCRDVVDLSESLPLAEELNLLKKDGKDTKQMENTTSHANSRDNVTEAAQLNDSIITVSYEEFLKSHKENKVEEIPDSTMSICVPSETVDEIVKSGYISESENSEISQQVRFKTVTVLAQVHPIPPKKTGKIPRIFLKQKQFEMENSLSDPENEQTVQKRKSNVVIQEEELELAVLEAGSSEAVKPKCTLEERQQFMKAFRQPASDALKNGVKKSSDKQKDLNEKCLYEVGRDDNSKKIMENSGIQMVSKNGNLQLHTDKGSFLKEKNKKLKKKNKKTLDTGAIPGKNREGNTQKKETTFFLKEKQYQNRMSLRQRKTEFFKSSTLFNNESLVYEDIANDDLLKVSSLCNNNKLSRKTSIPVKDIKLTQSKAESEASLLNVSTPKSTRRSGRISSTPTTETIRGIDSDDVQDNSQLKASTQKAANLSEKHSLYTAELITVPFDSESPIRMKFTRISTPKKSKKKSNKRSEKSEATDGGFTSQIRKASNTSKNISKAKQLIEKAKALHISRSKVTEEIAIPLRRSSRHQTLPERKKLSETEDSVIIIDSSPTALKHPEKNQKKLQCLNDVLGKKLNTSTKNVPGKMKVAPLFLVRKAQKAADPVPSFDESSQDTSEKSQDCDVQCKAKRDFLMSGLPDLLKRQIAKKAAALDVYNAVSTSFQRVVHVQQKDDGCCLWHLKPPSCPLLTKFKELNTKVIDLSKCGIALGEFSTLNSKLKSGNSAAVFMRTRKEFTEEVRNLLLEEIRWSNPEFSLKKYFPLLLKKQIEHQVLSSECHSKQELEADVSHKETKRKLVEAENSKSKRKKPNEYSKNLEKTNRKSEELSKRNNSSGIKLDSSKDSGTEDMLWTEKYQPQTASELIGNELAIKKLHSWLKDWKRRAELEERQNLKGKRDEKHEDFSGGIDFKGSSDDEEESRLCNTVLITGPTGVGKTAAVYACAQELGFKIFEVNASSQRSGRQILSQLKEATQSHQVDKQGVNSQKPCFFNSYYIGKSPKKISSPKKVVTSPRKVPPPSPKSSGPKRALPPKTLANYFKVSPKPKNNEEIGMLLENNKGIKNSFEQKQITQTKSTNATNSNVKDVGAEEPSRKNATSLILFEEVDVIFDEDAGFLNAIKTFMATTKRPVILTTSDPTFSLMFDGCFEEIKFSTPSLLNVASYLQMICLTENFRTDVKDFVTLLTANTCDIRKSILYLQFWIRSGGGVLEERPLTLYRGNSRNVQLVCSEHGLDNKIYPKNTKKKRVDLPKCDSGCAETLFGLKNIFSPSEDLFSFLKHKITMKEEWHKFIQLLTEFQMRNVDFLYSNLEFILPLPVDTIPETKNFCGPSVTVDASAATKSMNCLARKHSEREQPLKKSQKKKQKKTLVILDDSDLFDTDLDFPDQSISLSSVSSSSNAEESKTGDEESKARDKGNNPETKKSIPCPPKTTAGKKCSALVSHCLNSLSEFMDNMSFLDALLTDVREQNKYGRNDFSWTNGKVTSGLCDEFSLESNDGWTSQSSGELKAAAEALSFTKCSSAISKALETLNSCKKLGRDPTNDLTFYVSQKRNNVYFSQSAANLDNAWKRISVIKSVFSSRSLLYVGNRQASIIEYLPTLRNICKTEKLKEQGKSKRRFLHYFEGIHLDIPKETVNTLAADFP
Chromobox protein homolog 1 (Homo sapiens), sequence (P83916 whole entry, looked up): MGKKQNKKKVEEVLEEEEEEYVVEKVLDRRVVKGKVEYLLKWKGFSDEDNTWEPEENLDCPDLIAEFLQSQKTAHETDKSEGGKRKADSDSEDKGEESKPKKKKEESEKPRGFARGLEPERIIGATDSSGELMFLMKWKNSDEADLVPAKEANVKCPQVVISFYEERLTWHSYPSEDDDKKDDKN

Turning to `CC(=O)OCC(=O)[C@@]1(O)CC[C@H]2[C@@H]3CCC4=CC(=O)CC[C@]4(C)[C@H]3C(=O)C[C@@]21C`, the result in [1], in experiment [4], in [10], in [13] and in [16] was inactive. Moreover, the Potency result in experiment [2], in [3], in [5], in experiment [6], in experiment [7] and in experiment [8] was “inactive” throughout. The Potency result in [9], in experiment [11], in experiment [12] and in experiment [15] was “inactive” each time. In [14], the activation was 1.06% (inactive). Also, the viability change in experiment [15] turned out to be 3.82%.

Consider `CCCCCCCCCCCCCCCC(=O)NCCO`, for which the result in [1], in [4], in experiment [17], in experiment [10], in [13] and in experiment [16] was inactive. The Potency result in [2], in experiment [3], in experiment [5], in [6], in experiment [7] and in [8] was “inactive” each time. Also, the Potency entry in experiment [9], in [11], in [18], in experiment [12] and in experiment [15] was “inactive” in each case. Also, the activation in experiment [14] was 1.06% (inactive). In [15], the viability change is -3.02%.

In the case of `CCN(CC)CCOC(=O)C1(C2CCCCC2)CCCCC1`, the molecule was called inactive in experiment [1], in [4], in [17], in [10], in [13] and in experiment [16]. For the same molecule, the Potency result in [2], in experiment [3], in [5], in [6], in [7] and in experiment [8] was “inactive” each time. The Potency entry in experiment [9], in [12] and in experiment [15] was “inactive” in each case. Also, the activation in experiment [14] is -6.69% (inactive). In [15], the viability change was -2.64%.

With `NC1CCN(c2cccc(Cl)n2)CC1`, the call in experiment [1], in [4], in experiment [10], in [13] and in [16] was inactive. The Potency result in experiment [2], in experiment [3], in [5], in experiment [6], in experiment [7] and in experiment [8] was “inactive” in each case. The Potency entry in experiment [9], in experiment [11], in experiment [12] and in experiment [15] was “inactive” throughout. Further, the activation in experiment [14] is 1.06% (inactive). For the same molecule, the viability change in experiment [15] is -3.84%.

Turning to `CC(C(O)c1ccc(O)cc1)N1CCC(Cc2ccccc2)CC1` (stereo not drawn), the result in [1], in experiment [4], in experiment [10] and in experiment [16] was inactive. The Potency entry in experiment [2], in experiment [5], in experiment [6], in [7], in [8] and in [9] was “inactive” each time. The Potency result in experiment [18], in experiment [12] and in experiment [15] was “inactive” throughout. In experiment [3], the Potency was 4.65 µM (active). In addition, the activation in experiment [14] is 5.75% (inactive). Also, in [15], the viability change is -19.8%.

As to `CC(C)(C(=O)O)c1ccc(C(O)CCCN2CCC(C(O)(c3ccccc3)c3ccccc3)CC2)cc1` (stereo not drawn), the molecule was classed as inactive in experiment [1], in [4], in experiment [17], in experiment [10], in [13] and in experiment [16]. The Potency entry in experiment [3], in experiment [5], in [6], in experiment [7], in [8] and in [9] was “inactive” in each case. Further, the Potency entry in experiment [11], in [12] and in experiment [15] was “inactive” in each case. In experiment [14], the activation is -0.125% (inactive). Moreover, the viability change in [15] amounted to 5.93%.
